Test results: PubChem BioAssay (NCI)
About 79,000 compounds went through this panel and 15% of them were active in at least one assay; those are over-represented in the sample as a whole. Calls of active or inactive are those of the source. Cut-off read from the data, not from the text of the source: active = growth inhibition above about 70%; inactive = the rest.

Experiments:
[1] = NCI Yeast Anticancer Drug Screen. Data for the rad52 strain (AID 147);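 note: 0% = growth of vehicle-treated control cultures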; details: S. cerevisiae rad52 mutant growth inhibition, stronger effect = higher value
Procedure, shortened: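 Measured: yeast growth inhibition. System: strain with a defined DNA damage repair alteration. Reference: vehicle-treated control cultures.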

[2] = NCI Yeast Anticancer Drug Screen. Data for the wt1 strain (AID 149);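 note: 0% = growth of vehicle-treated wt1 cultures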; details: S. cerevisiae wt1 strain (SPY 50644) growth inhibition, stronger effect = higher value
Procedure, shortened: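 Vehicle-normalised growth inhibition; strain wt1; compound exposure.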

[3] = NCI Yeast Anticancer Drug Screen. Data for the rad50EPP+ strain (AID 151);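 note: 0% = growth of vehicle-treated control cultures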; details: S. cerevisiae rad50 mutant strain, stronger effect = higher value
Procedure, shortened: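 One strain with a rad50 alteration (rad50EPP+) was compound-treated, its growth then compared to that of vehicle controls.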

[4] = NCI Yeast Anticancer Drug Screen. Data for the mgt1 strain (AID 153); details: S. cerevisiae mgt1 mutant growth inhibition, stronger effect = higher value
Procedure, shortened: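 After exposure of the mgt1 yeast mutant to compound, growth was measured and reported as inhibition compared with vehicle controls.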

[5] = NCI Yeast Anticancer Drug Screen. Data for the rad50 strain (AID 155);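 note: 0% = growth of vehicle-only cultures of the same strain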; details: S. cerevisiae rad50 strain growth inhibition, stronger effect = higher value
Procedure, shortened: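 A DNA repair-deficient yeast mutant serves as the test organism; compound-induced growth inhibition is calculated against vehicle-treated cells.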

[6] = NCI Yeast Anticancer Drug Screen. Data for the mec2-1 strain (AID 157); details: S. cerevisiae mec2-1 strain, stronger effect = higher value
Procedure, shortened: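 Test agents were screened against the mec2-1 yeast strain, with defined DNA repair or cell cycle alteration. Growth was scored as inhibition against vehicle-only controls.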

[7] = NCI Yeast Anticancer Drug Screen. Data for the rad14 strain (AID 159);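 note: 0% = growth of vehicle-treated control cultures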; details: S. cerevisiae rad14 strain growth inhibition, stronger effect = higher value
Procedure, shortened: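 Vehicle-treated cultures served as the baseline for growth inhibition of a DNA repair-mutant yeast strain exposed to each compound.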

[8] = NCI Yeast Anticancer Drug Screen. Data for the sgs1 mgt1 strain (AID 161);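 note: 0% = growth of cultures given vehicle only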; details: S. cerevisiae sgs1 mgt1 strain, stronger effect = higher value
Procedure, shortened: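 Genetically altered yeast, compound exposure, growth inhibition relative to vehicle.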

[9] = NCI Yeast Anticancer Drug Screen. Data for the CLN2oe strain (AID 163);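 note: 0% = growth of vehicle-only control cultures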; details: S. cerevisiae CLN2oe strain, stronger effect = higher value
Procedure, shortened: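 Here, growth inhibition in a cell-cycle-altered yeast strain after compound exposure was quantified against vehicle control growth.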

[10] = NCI Yeast Anticancer Drug Screen. Data for the cln2 rad14 strain (AID 165);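 note: 0% = growth equal to vehicle treated cultures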; details: S. cerevisiae cln2 rad14 strain, stronger effect = higher value
Procedure, shortened: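 Growth of compound-exposed yeast (cln2 rad14 genotype) measured and expressed as inhibition relative to vehicle.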

[11] = NCI Yeast Anticancer Drug Screen. Data for the bub3 strain (AID 167); details: S. cerevisiae bub3 mutant strain, stronger effect = higher value
Procedure, shortened: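 Inhibition values come from growth of compound-treated mutant yeast normalised to vehicle-treated controls.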

[12] = NCI Yeast Anticancer Drug Screen. Data for the wt2 strain (AID 169);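 note: 0% = growth of vehicle-treated yeast cultures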; details: S. cerevisiae wt2 strain growth inhibition, stronger effect = higher value
Procedure, shortened: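 Genetically defined yeast strains from a DNA-repair/cell-cycle panel were used. Compound-exposed yeast growth was measured, and the inhibition was calculated relative to vehicle treatment.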

[13] = NCI Yeast Anticancer Drug Screen. Data for the mlh1 strain (AID 171);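 note: 0% = growth of vehicle-treated control cultures of the same strain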; details: S. cerevisiae mlh1 strain growth inhibition, stronger effect = higher value
Procedure, shortened: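 Here the genetically defined yeast mutant is grown with each compound, and the extent to which its growth falls below that of vehicle-exposed cells is reported.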

[14] = NCI Yeast Anticancer Drug Screen. Data for the sgs1 strain (AID 173);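 note: 0% = growth of vehicle-only control cultures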; details: S. cerevisiae sgs1 mutant, stronger effect = higher value
Procedure, shortened: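 Relative growth inhibition, referenced to vehicle, was determined in a yeast strain with a defined alteration affecting DNA damage repair or cell cycle control after compound exposure.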

[15] = NCI Yeast Anticancer Drug Screen. Data for the mlh1 rad18 strain (AID 175); details: S. cerevisiae mlh1 rad18 strain growth inhibition, stronger effect = higher value
Procedure, shortened: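 In this whole-cell yeast screen, a strain with altered DNA damage repair is challenged with compound, and its growth is measured against matched vehicle-treated controls.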

[16] = NCI Yeast Anticancer Drug Screen. Data for the rad18 strain (AID 177); details: S. cerevisiae rad18 mutant growth inhibition, stronger effect = higher value
Procedure, shortened: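 Screen uses a yeast strain with a defined lesion in DNA damage repair; compound effect is read as loss of growth compared to untreated vehicle cultures.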

[17] = at 5.0 µM (retest, dose inferred, filed as 0.5)
[18] = at 50.0 µM (retest, dose inferred, filed as 5.0)

Measured: growth inhibition

O=C1OC(=O)C2CCCC3CCCC1C32 (stereo not drawn)
active: [1]; at 11.0 µM 85% | [1]; at 33.0 µM 90% | [1]; at 100.0 µM 97% | [2]; at 11.0 µM 83% | [2]; at 33.0 µM 90% | [2]; at 100.0 µM 97% | [3]; at 11.0 µM 75% | [3]; at 33.0 µM 90% | [3]; at 100.0 µM 95% | [4]; at 11.0 µM 82% | [4]; at 33.0 µM 87% | [4]; at 100.0 µM 96% | [5]; at 11.0 µM 93% | [5]; at 33.0 µM 96% | [5]; [18] 97% | [5]; at 100.0 µM 96% | [6]; at 11.0 µM 71% | [6]; at 33.0 µM 95% | [6]; [18] 99% | [6]; at 100.0 µM 97% | [7]; at 33.0 µM 87% | [7]; at 100.0 µM 94% | [9]; at 3.7 µM 71% | [9]; at 11.0 µM 95% | [9]; at 33.0 µM 97% | [9]; at 100.0 µM 96% | [10]; [18] 98% | [11]; at 11.0 µM 93% | [11]; at 33.0 µM 96% | [11]; [18] 99% | [11]; at 50.0 µM 71.5% | [11]; at 100.0 µM 97% | [12]; at 11.0 µM 80% | [12]; at 33.0 µM 89% | [12]; at 100.0 µM 96% | [13]; at 11.0 µM 93% | [13]; at 33.0 µM 96% | [13]; at 100.0 µM 97% | [14]; at 3.7 µM 78% | [14]; at 11.0 µM 93% | [14]; at 33.0 µM 94% | [14]; at 100.0 µM 98% | [15]; [18] 98% | [16]; at 11.0 µM 94% | [16]; at 33.0 µM 94% | [16]; at 100.0 µM 97%
inactive: [1]; at 1.2 µM 23% | [1]; at 3.7 µM 67% | [2]; at 1.2 µM 7% | [2]; at 3.7 µM 51% | [3]; at 1.2 µM 42% | [3]; at 3.7 µM 54% | [4]; at 1.2 µM 34% | [4]; at 3.7 µM 48% | [5]; at 1.2 µM 17% | [5]; at 3.7 µM 68% | [5]; [17] -10% | [5]; at 50.0 µM 39% | [6]; at 1.2 µM 39% | [6]; at 3.7 µM 33% | [6]; [17] -8% | [6]; at 50.0 µM 36.8% | [7]; at 1.2 µM 17% | [7]; at 3.7 µM 28% | [7]; at 11.0 µM 47% | [8]; [17] -21% | [8]; [18] 10% | [8]; at 50.0 µM 55.1% | [9]; at 1.2 µM 40% | [10]; [17] 15% | [10]; at 50.0 µM 20.8% | [11]; at 1.2 µM 28% | [11]; at 3.7 µM 66% | [11]; [17] 53% | [12]; at 1.2 µM 36% | [12]; at 3.7 µM 62% | [13]; at 1.2 µM 44% | [13]; at 3.7 µM 64% | [14]; at 1.2 µM 26% | [15]; [17] 31% | [15]; at 50.0 µM 26.9% | [16]; at 1.2 µM 25% | [16]; at 3.7 µM 67%
